# ERAP1 HTS inh – inhibitors of human ERAP1 aminopeptidase. recombinant ERAP1, Leu-AMC fluorescence, 60 min. inhibition, % at 10.7 µM. 0.15% of 340,000 active. Q9NZ08;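 active = mean replicate inhibition of at least 30%, or all replicates individually reaching that 30% level; inactive = mean below 30% and not every replicate reaching it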;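 also: 0% = neutral control wells and 100% = L-leucinethiol positive control wells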
# Target sequence (Q9NZ08 whole entry, looked up): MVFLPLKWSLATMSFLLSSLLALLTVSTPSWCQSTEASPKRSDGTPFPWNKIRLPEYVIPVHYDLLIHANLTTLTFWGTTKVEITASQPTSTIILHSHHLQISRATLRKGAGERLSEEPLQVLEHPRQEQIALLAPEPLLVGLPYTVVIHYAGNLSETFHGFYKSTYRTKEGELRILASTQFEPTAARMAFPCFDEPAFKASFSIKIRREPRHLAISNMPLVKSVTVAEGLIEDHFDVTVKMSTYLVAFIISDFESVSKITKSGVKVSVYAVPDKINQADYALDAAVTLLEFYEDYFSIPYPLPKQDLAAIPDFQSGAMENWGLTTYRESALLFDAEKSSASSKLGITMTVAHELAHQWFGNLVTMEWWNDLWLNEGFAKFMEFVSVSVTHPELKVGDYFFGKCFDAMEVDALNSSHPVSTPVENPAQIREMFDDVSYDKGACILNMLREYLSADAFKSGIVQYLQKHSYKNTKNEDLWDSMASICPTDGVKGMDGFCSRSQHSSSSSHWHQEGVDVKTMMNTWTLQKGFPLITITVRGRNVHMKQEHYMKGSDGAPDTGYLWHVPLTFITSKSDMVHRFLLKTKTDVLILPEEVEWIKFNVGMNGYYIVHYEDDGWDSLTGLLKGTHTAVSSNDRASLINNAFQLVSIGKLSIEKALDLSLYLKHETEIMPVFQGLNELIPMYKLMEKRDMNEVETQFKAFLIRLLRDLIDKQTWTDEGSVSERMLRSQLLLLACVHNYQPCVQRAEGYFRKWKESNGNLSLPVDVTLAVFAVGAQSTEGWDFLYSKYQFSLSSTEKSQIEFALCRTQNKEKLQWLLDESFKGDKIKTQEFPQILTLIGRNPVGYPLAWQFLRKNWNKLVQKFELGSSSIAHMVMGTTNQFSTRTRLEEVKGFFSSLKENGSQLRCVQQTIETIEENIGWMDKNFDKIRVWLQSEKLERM
# MLL AF4-AF9 inh – blocks AF4 peptide binding to human AF9; P42568; AlphaScreen, biotin-AF4 peptide binding to FLAG-AF9; inhibition, % at 10 µM; 0.47% of 350,000 active;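 active = every replicate reaching a set inhibition limit, whatever the replicate mean, cut at about 25% in these data; inconclusive = mean inhibition reaches that limit but some replicates miss it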;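 also: 0% = plate neutral control median and 100% = total signal loss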
# DENV2 CPE rescue – protects cells from dengue virus 2 cytopathic effect. DENV2-infected cells, cytopathic effect rescue, plate reader. CPE inhibition, % at 9.99 µM. 1.7% of 350,000 active. AID 651640; in the data active = CPE inhibition above about 20%, passing the limit was not always enough; inconclusive = no clear call, values can overlap the other calls; tested in BHK-21 cells;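 also: 0% = median of neutral control wells and 100% = median of positive control wells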
# PDI turbidity – PDI (human) enzyme inhibition; P07237; PDI insulin aggregation turbidity, A650, 90 min; inhibition, % at 10 µM; 0.052% of 350,000 active; AID 588391;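 active = mean inhibition across replicates of 30% or more, whatever share of single replicates reach that level; inconclusive = mean inhibition below 30% while every single replicate reaches 30%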
# ERp5 block – inhibitors of human ERp5 | Q15084 | ERp5 insulin aggregation, absorbance 650 nm, 90 min | inhibition, % at 9.99 µM | 0.05% of 350,000 active;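 active = mean replicate inhibition above about 25%, with every replicate also reaching it, limit read from the data, passing the limit was not always enough; inconclusive = only one of those two criteria met; inactive = neither criterion met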
# * = called active by the depositor; u = inconclusive; x = no result given; ! = not confirmed by another sample. Sampled rows, rich in hits. Any-hit rate of the full collection: about 1.8%.
SMILES,ERAP1 HTS inh,MLL AF4-AF9 inh,DENV2 CPE rescue,PDI turbidity,ERp5 block
CC(=O)N1[C@H](CO)[C@H](c2ccccc2)C12CN(C(=O)CN1CCOCC1)C2,0,-2,83*,x,3
Cc1ccc(S(=O)(=O)N(C)C[C@@H]2OCCCC[C@@H](C)Oc3ccc(NC(=O)C4CCCCC4)cc3C(=O)N([C@H](C)CO)C[C@@H]2C)cc1,x,x,-7,x,x
Cc1ccc(NC(=O)[C@H](NC(=O)[C@@H]2Cc3ccccc3CN2)c2ccccc2)cc1,-9,-12,-7,1,3
O=C(Nc1cccc(Cl)c1)N1[C@@H]2CNC[C@H]1C2c1ccc(/C=C/c2ccccc2)cc1 (some centres not stated),-4,0,11,x,-1
C=CCC[C@@H](Cc1ccc(F)cc1)C(=O)OC[C@@H]1CCCN1C(=O)[C@H](CC=C)CC(=O)N[C@H](CO)Cc1ccccc1,x,-1,20*,-4,6
CCNC(=O)C[C@@H]1CC[C@H]2[C@H](COc3ccc(NC(=O)C4CCOCC4)cc3C(=O)N2C)O1,1,-1,1,x,4
Cc1ccc(C(=O)N2[C@@H]3CN(C)C(=O)[C@@]2(C)[C@H]2C(=O)N(C)C(=O)[C@@H]32)cc1,-3,-3,-1,0,3
CCOc1ccc(Nc2c3ccccc3nc3ccccc23)cc1,-70,37*,14,2,3
COc1ccc2c3c(n(C)c2c1)[C@H](CO)N(C)CC31CCN(S(=O)(=O)c2cccc(C)c2)CC1,x,-4,-4,x,x
Cc1ccc(NC(=O)NCCN2CCCCC2)cc1Cl,0,26*,-1,1,0
COc1ccc(OC)c(S(=O)(=O)Nc2cc3c4c(c2)CCN4C(=O)CC3)c1,1,-1,-3,-11,2
COC(=O)C1=C(C)N(Cc2cccc(C(F)(F)F)c2)C(=NCc2ccc(C(F)(F)F)cc2)NC1c1ccccc1C(F)(F)F (configuration not stated),1,x,28*,x,0
CO[C@@H]1CN(C)C(=O)c2cc(NC(=O)Nc3c(C)noc3C)ccc2OC[C@@H](C)N(CC2CC2)C[C@H]1C,x,-1,11,x,0
CCOc1ccc(NC(=O)CSc2ccc3nnc(-c4ccccn4)n3n2)cc1,5,-1,-10,-1,3
c1ccc(C2=NOC(c3nnc(-c4ccccc4)o3)C2)cc1 (configuration not stated),x,-5,20,-2,1
CCOc1ccc(Nc2cc(C)c3ccccc3n2)cc1,-3,8,0,-8,0
Cc1cc(N=Nc2ccc(Cl)cc2)cc(CN2CCCC2)c1O,x,49*,6,15,5
COc1ccc(S(=O)(=O)N(C)C[C@@H]2Oc3ncc(-c4ccncc4)cc3C(=O)N([C@@H](C)CO)C[C@@H]2C)cc1,4,-3,51*,x,1
O=C(CCN1CCCCC1)NCC[C@H]1CC[C@H](NC(=O)C2CCC2)[C@H](CO)O1,-2,-2,-8,x,-8
CO[C@H]1CN(C)C(=O)c2cc(NC(=O)c3ccc(-c4ccccc4)cc3)ccc2OC[C@H](C)NC[C@@H]1C,0,4,23*,x,0
C[C@H]1CN([C@@H](C)CO)C(=O)c2cc(-c3cccnc3)cnc2O[C@H]1CN(C)C(=O)C1CCC1,2,-5,24*,x,-2
C[C@@H]1CN=C2N(CCNC(=O)CCC3CCCCC3)[C@H](Cc3ccc(O)cc3)CN21,1,4,1,7,4
CCOC(=O)[C@@H]1[C@H]2COc3cc(OC)ccc3[C@@H]2N2C(=O)N(c3cccc(C)c3)C(=O)[C@]12C,1,x,-15,3,-4
Cc1cccc(Oc2ccc(NS(=O)(=O)c3ccc(C)c(C(=O)O)c3)cc2)c1,6,-14,4,6,26*
COc1ccccc1NC(=O)N1CC(=O)N2[C@@H](CO)[C@@H](c3ccc(C#Cc4ccc(F)cc4)cc3)[C@@H]2C1,0,-1,2,x,4
SMILES,ERAP1 HTS inh,MLL AF4-AF9 inh,DENV2 CPE rescue,PDI turbidity,ERp5 block
Cc1ccc(-n2ncc3c2CCCC3NC(=O)CCc2c(C)noc2C)cc1C (configuration not stated),4,-1,64*,-20,-2
C[C@@H]1CCCCO[C@H](CN(C)C(=O)Nc2ccc(F)cc2)[C@H](C)CN([C@H](C)CO)C(=O)c2cc(NS(=O)(=O)c3ccc(F)cc3)ccc2O1,x,x,16,x,x
CC(C)CC#Cc1ccc2c(c1)O[C@H](CN(C)C(=O)c1cnccn1)[C@H](C)CN([C@@H](C)CO)S2(=O)=O,-3,1,-3,x,-1
C[C@@H]1CN([C@@H](C)CO)C(=O)c2cccc(NS(=O)(=O)c3ccccc3)c2O[C@@H]1CN(C)CC1CCCCC1,0,2,24*,x,0
CN1C(=O)c2cc(NC(=O)c3ccc(C(F)(F)F)cc3)ccc2OC[C@@H]2O[C@@H](CC(=O)NC3Cc4ccccc4C3)CC[C@H]21,-1,1,16,x,-1
C[C@H](NC(=O)C[C@H]1C[C@H]2c3cc(NC(=O)NC4CCCC4)ccc3O[C@H]2[C@H](CO)O1)c1ccccc1,-3,-4,28*,x,-5
COc1ccc2c3c([nH]c2c1)[C@@H](CO)N(C(=O)Nc1ccc(F)cc1)CC31CN(S(=O)(=O)c2cccc(C)c2)C1,-6,-3,1,x,-1
C[C@@H]1CN([C@H](C)CO)C(=O)c2cc(NC(=O)Cc3cn(C)c4ccccc34)ccc2O[C@H]1CN(C)Cc1ccc(C(=O)O)cc1,0,0,-7,x,-3
C[C@@H]1CN([C@H](C)CO)C(=O)c2cccc(NC(=O)c3ccc(-c4nccs4)cc3)c2O[C@@H]1CN(C)C(=O)Nc1ccc(F)cc1,0,-7,63*,x,1
O=C1CCCC(c2ccccc2)N1 (configuration not stated),2,1,60*,-9,-6
CC[n+]1c(/C=C/c2c[nH]c3ccccc23)ccc2cc(C)ccc21,14,26*,10,x,7
COc1ccc(S(=O)(=O)Nc2ccc3c(c2)C(=O)N([C@H](C)CO)C[C@H](C)[C@@H](CN(C)C(=O)CCC(F)(F)F)OCCCC[C@@H](C)O3)cc1,2,-4,10,x,-3
Cn1c(=O)c2cc(S(=O)(=O)NC(C(=O)Nc3cccc(F)c3)c3ccccc3)ccc2n(C)c1=O (configuration not stated),x,-1,78*,-3,-7
Cc1ccc(S(=O)(=O)Nc2ccc3c(c2)C(=O)N([C@@H](C)CO)C[C@@H](C)[C@@H](CN(C)C(=O)c2ccncc2)OCCCC[C@H](C)O3)cc1,x,x,-6,x,x
COc1ccc(N=Nc2c(C)[nH]c3ccccc23)cc1,x,26*,-5,12,-1

# Assay outcomes from PubChem.
